Keap1 Nrf2 FP – Keap1-Nrf2 (human) interaction inhibition; 340,000 compounds, 0.15% hits; inhibition, % at 9.4 µM; Keap1 Kelch-Nrf2 peptide fluorescence polarization, 1536-well; Q14145; AID 504523; in the data active = inhibition above about 12%;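 note: human Keap1 Kelch domain with fluorescein labeled Nrf2 9mer peptide probe; 0% = neutral control wells and 100% = peptide positive control; higher means more block of Keap1 binding to Nrf2 peptide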
Target sequence (Q14145 whole entry, looked up, the tested form may be a part): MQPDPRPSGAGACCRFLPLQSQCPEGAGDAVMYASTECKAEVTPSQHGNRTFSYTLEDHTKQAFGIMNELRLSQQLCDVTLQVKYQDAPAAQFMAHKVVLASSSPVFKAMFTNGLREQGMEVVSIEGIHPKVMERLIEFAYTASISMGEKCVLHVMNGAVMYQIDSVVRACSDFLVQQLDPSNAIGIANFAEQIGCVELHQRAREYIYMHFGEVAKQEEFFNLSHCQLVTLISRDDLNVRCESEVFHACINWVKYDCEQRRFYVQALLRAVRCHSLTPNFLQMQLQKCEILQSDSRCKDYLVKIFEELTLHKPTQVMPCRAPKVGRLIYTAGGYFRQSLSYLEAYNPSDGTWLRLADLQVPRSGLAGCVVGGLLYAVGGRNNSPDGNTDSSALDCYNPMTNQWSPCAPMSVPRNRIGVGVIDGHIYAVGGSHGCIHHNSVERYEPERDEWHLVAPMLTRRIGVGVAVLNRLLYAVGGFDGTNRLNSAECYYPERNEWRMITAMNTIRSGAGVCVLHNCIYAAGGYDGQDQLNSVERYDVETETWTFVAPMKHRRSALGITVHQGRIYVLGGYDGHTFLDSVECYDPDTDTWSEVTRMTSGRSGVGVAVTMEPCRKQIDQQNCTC
CRFR2-BP antag – antagonists of CRF-binding protein/CRF-R2 receptor complex; HEK293 CRF-R2/CRF-BP, CRF-induced calcium fluorescence; inhibition, % at 11.8 µM; 350,000 compounds, 0.59% hits; AID 588475;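 active = inhibition of the ligand-induced calcium signal above about 50% at the single tested concentration, limit read from the data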
RTF Ca sens inh – cardiac RTF calcium desensitization | IANBD-labeled cardiac RTF, Ca2+ fluorescence | inhibition, % at 7.15 µM | 340,000 compounds, 0.12% hits | AID 493244;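 active = inhibition above the mean inhibition of all tested compounds plus 3 SD, cut at about 17% in these data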;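 note: assay run at fixed EC70 calcium of 1.6 mM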
RTF Ca sens act – cardiac RTF calcium sensitization; P19429+P45379; IANBD-labeled TnC RTF fluorescence at EC20 calcium; 0% EC20 calcium, 100% full calcium; activation, % at 7.2 µM; 340,000 compounds, 0.24% hits;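 active = activation above the mean over all tested compounds plus 3 SD, cut at about 30% in these data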;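 note: rise in fluorescence read as greater calcium sensitivity of cardiac thin filaments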
CRFBP-R2 agonist – CRF-BP/CRF-R2 complex agonism | HEK293 CRF-R2/CRF-BP, calcium dye fluorescence (FLIPR); percent of saturating CRF peptide response | activation, % at 13.2 µM | 350,000 compounds, 0.46% hits | AID 588473;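 active = activation of at least 50%, plus an integration ratio under a set limit after plate pattern correction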;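 note: plate controls were neutral control wells without compound for no effect and CRF at EC100 for full effect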
C-LANA FP – inhibitors of KSHV LANA C-terminal domain DNA binding; inhibition, % at 9 µM; MBP-C-LANA/FAM-LBS DNA binding, fluorescence polarization; AID 504423; 340,000 compounds, 0.078% hits;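 active = highest replicate inhibition at or above 60% at 9 µM, even if other replicates fall short; inactive = all replicates below 60% inhibition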;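 note: 0% = neutral control wells and 100% = 4 µM acridine orange control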
Active calls of the source: *; · = not tested or not shown. Sampled rows, rich in hits. Any-hit rate of the full collection: about 1.3%.

SMILES	Keap1 Nrf2 FP	CRFR2-BP antag	RTF Ca sens inh	RTF Ca sens act	CRFBP-R2 agonist	C-LANA FP
Cc1[nH]c2ccccc2c1C(=O)CN1CCN(c2ccc(Cl)cc2)CC1	-2.0	-0.7	-4.7	3.8	-0.2	-1.8
Cc1ccc(NC(=O)c2cc(NC(=O)/C=C\C(=O)O)ccc2N2CCCCC2)cc1	-2.3	95.4*	1.7	-1.7	0.3	0.1
COc1ccc(CCN(Cc2ccccn2)C(=S)Nc2cccc(C)c2)cc1OC	-1.7	-2.6	-1.3	1.0	1.0	-3.3
COc1ccc2c(c1)c1ncn(CCCN3CCOCC3)c(=O)c1n2C	-1.2	0.6	-0.1	-2.7	5.2	0.1
CC(C)c1nnc(NC(=O)CCC(=O)NCc2ccccc2Cl)s1	-1.1	-2.2	-7.4	-6.6	0.5	1.5
Cc1c(Br)cc(C(=O)N2CCCC2)c(C)c1C	1.3	-7.6	8.4	5.6	-0.9	1.0
O=C(Nc1ccccc1Cl)C1CCN(S(=O)(=O)c2cccc3nonc23)CC1	-4.5	-19.7	8.7	-7.0	-0.7	1.3
Cc1ccc(C(=O)Oc2ccc(-c3nccc(-c4ccccn4)n3)cc2)cc1	0.3	8.2	-9.0	-2.9	2.9	-0.5
Cc1ccc(CN2CCSc3ccc(C(=O)N4CCN(c5ncccn5)CC4)cc32)cc1	-5.1	62.5*	-3.2	2.0	-3.0	1.4
CC(=O)NC(CCS(C)(=O)=O)C(=O)Nc1cc(C)ccc1C (centres undefined)	0.1	30.2	-0.7	-0.2	0.9	-0.6
CCCC1=NN2C(=N)/C(=C\c3cc(C)n(-c4cc(C)cc(C)c4)c3C)C(=O)N=C2S1	-12.7	-60.5	-7.8	-10.2	51.0*	0.1
Nc1nnc(SCc2ccc(F)cc2Cl)s1	-6.6	58.3*	-6.2	9.7	-6.8	0.2
COc1ccc(/C=N/Nc2ccc([N+](=O)[O-])cc2S(=O)(=O)N2CCN(C)CC2)cc1	1.6	-51.6	-3.5	3.6	56.0*	0.6
COc1ccc(N/C(N)=N/c2nc(C)cc(C)n2)cc1	·	-84.6	·	·	70.1*	·
Cc1ccc(S(=O)(=O)N(Cc2ccc(Cl)cc2)c2ccccc2C(=O)O)cc1	1.2	-16.4	-3.6	-2.2	-1.5	-1.9
CCN(CC)S(=O)(=O)c1ccc(OC)c(NC(=O)c2cc3c(=O)n4ccccc4nc3s2)c1	2.4	3.7	-0.5	-3.9	9.6	0.2
CN1/C(=C\C=C2/C(=O)Oc3ccccc3C2=O)C(C)(C)c2ccccc21	·	-383.4	·	·	322.8*	·
O=C(Oc1ccccc1Cl)c1ccc2c(=O)n3c(nc2c1)CCC3	1.7	-8.8	-13.0	-2.6	0.4	-0.7
Cc1ccc(C(=O)NCc2cccnc2)o1	-1.2	84.2*	0.0	-0.8	2.0	1.0
COc1ccccc1C(=O)Nc1ccc(S(=O)(=O)Nc2cc(C)on2)cc1	-0.7	-2.6	-14.4	13.6	0.3	1.2
CCCCN(C)C(=O)CC(NS(=O)(=O)c1ccc(NC(C)=O)cc1)C(C)C (centres undefined)	-1.8	4.1	-12.2	6.5	-1.3	0.5
CCCCC(=O)NC(=S)NNC(=O)CCc1ccccc1	-2.5	13.6	9.6	-1.4	70.9*	-0.8
CN(CCOc1ccc(Cl)cc1)C(=O)C1CCN(C(=O)c2ccc(Cl)cc2)CC1	0.3	120.0*	-5.4	5.4	-0.8	-0.8
O=C1c2ccccc2NC2CCCCC12 (centres undefined)	-1.9	18.2	-6.4	-2.2	-0.1	-0.5
CC(C)(C)c1cc(CCC(=O)NNC(=S)NC(=O)c2ccccc2)cc(C(C)(C)C)c1O	0.2	-118.9	-2.9	5.6	157.6*	-0.6
SMILES	Keap1 Nrf2 FP	CRFR2-BP antag	RTF Ca sens inh	RTF Ca sens act	CRFBP-R2 agonist	C-LANA FP
Cc1ccc(/C=C2\SC(=S)N(c3cccnc3)C2=O)cc1	-1.0	-10.3	1.9	-2.7	-0.8	-3.1
CCOC(=O)C1C(C)=CC(=O)CC1c1ccco1 (centres undefined)	-2.5	67.5*	4.8	7.2	22.3	-0.3
O=C(NCc1ccco1)c1cccc2c1C(=O)c1ccc(N3CCC(Cc4ccccc4)CC3)cc1S2(=O)=O	-2.8	-14.2	-196.8	117.3*	62.1*	10.2
CC(NCC(=O)Nc1ccccc1C(=O)NC1CC1)c1ccc(Cl)cc1 (centres undefined)	·	-25.8	·	·	-0.9	·
Cc1ccccc1CNC(=O)c1ccc(Cl)c([N+](=O)[O-])c1	1.9	28.4	-11.0	-1.1	1.1	-0.4
CC1CC(C)CN(C(=O)CSc2nc(Cc3cccs3)nc3ccccc23)C1 (centres undefined)	1.8	153.5*	-10.0	8.3	-0.6	0.9
CCOC(=O)c1c(NC(=O)C(C)Sc2cccc[n+]2[O-])sc2c1CCN(Cc1ccccc1)C2 (centres undefined)	-6.6	7.0	-9.9	15.1	51.4*	-2.2
CCOc1cc(/C=C2\CCCc3c2nc2ccccc2c3C(=O)O)ccc1OC	1.5	-181.9	-25.3	9.3	201.0*	3.4
CC1(C)COCN1S(=O)(=O)c1ccc(C(=O)Nc2nnc(-c3ccc(Cl)s3)o2)cc1	·	21.7	·	·	89.8*	·
COC(=O)CC(NC(=O)Nc1ccc(C)cc1)c1cccc([N+](=O)[O-])c1 (centres undefined)	-3.0	11.1	-3.6	5.0	-1.0	-0.6
COc1ccc2cc(C(=O)N3CCN(Cc4ccc5c(c4)OCO5)CC3)[nH]c2c1	-1.6	50.1*	0.7	1.6	0.1	0.6
Clc1ccc(-c2csc(N3CCOCC3)n2)cc1	1.7	77.0*	0.0	-2.3	-6.5	-2.6
O=C(Nc1cc(C(F)(F)F)ccc1-n1cncn1)c1ccc(Cl)cc1	2.6	81.7*	-0.7	-6.3	-1.7	0.1
O=C(COC(=O)CCSc1ccccc1)NCc1ccc(F)cc1	-1.6	-4.4	6.5	0.9	-2.0	1.3
CCCC(=O)NC(C)c1nc2ccccc2[nH]1 (centres undefined)	-2.6	58.1*	-3.8	0.8	-2.2	0.1
[O-][n+]1c2c(c3c4non(O)c4ccc31)CCCC2	5.4	53.0*	-9.4	-17.6	84.6*	1.1
CCOC(=O)c1c(C)[nH]c(O)c1C=Nc1ccc(Cl)cc1	-13.9	-32.6	-4.0	5.1	17.5	1.1
CCOC(=O)Nc1nnc(CCc2ccccc2)s1	-8.0	-33.9	-24.5	-4.1	2.1	-2.4
C[C@]12CC[C@H](O)CC1=CCC1C2CC[C@@]2(C)C1CC[C@@H]2NC(=O)[C@@H](N)Cc1ccccc1 (some centres undefined)	-7.4	-4.1	-5.5	-2.5	2.9	0.0
CC(=O)c1c(C)[nH]c(C(=O)CN2C(=O)NC(C)(c3ccc(C)cc3)C2=O)c1C (centres undefined)	0.3	-77.3	-5.2	4.2	77.3*	-1.8
CC(C)(C)S(=O)(=O)/C(C#N)=N/Nc1ccc(Cl)cc1	-6.5	65.0*	-4.7	1.8	47.0	2.1
O=C1CC(Nc2cc(=O)[nH]c(=O)[nH]2)C(=O)N1c1ccccc1Cl (centres undefined)	2.2	82.3*	-1.4	-1.7	2.4	0.3
O=C(OCc1cc(=O)n2ccsc2n1)C1(c2ccccc2)CC1	·	71.4*	·	·	0.3	·
Clc1ccc(-c2nnc3sc(-c4ccc(Br)o4)nn23)c(Cl)c1	-0.7	14.7	-1.3	1.2	-1.1	1.5

Bioassay records: PubChem, several laboratories
